# Compounds with a hit are over-represented: about 7.6% of the library has one in this group of screens.
# MCF10A rereplic = DNA re-replication induction in MCF 10a cells; AID 624296; MCF 10A DNA re-replication, Hoechst nuclear intensity, 48 h; hit rate 2.9% among 350,000; Potency, µM (titrated, usually from 46.1 µM), inactives show top-dose activity, positive = re-replication, usual class: activators; also: potency is read from the fitted curve at half-maximal effect; % of control where 0% means no effect; nearly all actives have a fitted effect of over 50% in size
# SW480 rerep = inducers of DNA re-replication in SW480 colon cancer cells | SW480 DNA re-replication, Hoechst DNA content imaging, 48 h | Potency, µM (top dose mostly 46.1 µM), for the others: at the highest dose re-replication activation, usual class: activators | hit rate 1.8% among 340,000 | AID 624297; also: potency is read from the fitted curve at half-maximal effect; % of control where 0% means no effect; nearly all actives have a fitted effect of over 55% in size
#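 Hoechst fluorescence of nuclei (405 nm excitation, 500-530 nm emission) measured by plate-scanning imager after 48 hr compound exposure at 37 C; re-replication scored as increased number of nuclei with elevated intensity.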
# KCNH2 3.1 block = inhibitors of human KCNH2 3.1 potassium channel isoform | U2OS KCNH2 3.1, thallium flux FluxOr; hits give low values | activity change, % (tested at about 1.8 µM) | hit rate 0.95% among 340,000;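 active = maximum activity change below -70%; inconclusive = maximum activity change from -70% to -50%; inactive = maximum activity change above -50%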;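 also: thallium influx rate constant from kinetic fluorescence after stimulation buffer; % is scaled to controls: 0 for no effect and ±100 for the full control effect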
#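 We transduce U2OS cells with the mutant 3.1 virus, culture them overnight, load FluxOr with Red40 quencher for 45 min, then add stimulation buffer and read kinetically for 2 min to derive a normalized rate constant.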
# KCNH2 WT inh = blocks the wildtype human KCNH2 potassium channel; activity change, % at 1.84 µM; hit rate 0.37% among 340,000; U2OS, BacMam KCNH2, thallium flux FluxOr; hits give low values;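 active = maximum activity change below -70%; inconclusive = maximum activity change between -70% and -50%; inactive = maximum activity change above -50%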; also: % is scaled to controls: 0 for no effect and ±100 for the full control effect
#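 U2OS cells were transduced with wild-type KCNH2 virus (2.03 x 10^8 / mL) for 4 h at room temperature, then cultured overnight at 37 C. Thallium flux was read with FluxOr dye. Rate constants were normalized to DMSO controls.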
# KB-V1 cytotox = kills drug-selected multidrug resistant KB-V1 cells; Potency, µM (highest dose often 46.1 µM), most hits filed as cytotoxic; KB-V1 MDR cells viability, CellTiter-Glo, 72 h; AID 1347076; hit rate 3.4% among 400,000; also: potency is read from the fitted curve at half-maximal effect; % is scaled to controls: 0 for no effect and ±100 for the full control effect; nearly all actives have a fitted effect of over 60% in size
#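 Potencies derive from concentration-effect curves fitted to normalized luminescence (CellTiter-Glo) of KB-V1 cells treated for 72 h at 37 degrees C in phenol-red-free DMEM containing 10% FBS.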
# KB-3-1 tox = kills parental KB-3-1 adenocarcinoma cells; Potency, µM (top dose mostly 46.1 µM), most hits filed as cytotoxic; KB-3-1 viability, CellTiter-Glo ATP luminescence, 72 h; hit rate 1.4% among 400,000; also: potency is read from the fitted curve at half-maximal effect; % is scaled to controls: 0 for no effect and ±100 for the full control effect; nearly all actives have a fitted effect of over 60% in size
#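 72 h, 37 °C compound treatment of KB-3-1 parental cells; CellTiter-Glo added, 10 min, luminescence read. Data corrected against DMSO-only plates and normalized before curve fitting.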
# Starred values were filed as active, the others as inactive; i = inactive; ? = inconclusive; . = no result shown; + = active, no number; ! = not confirmed by another sample; [ ] = another dose, or the depositor's remark. Unless noted, calls follow the shape of the dose curve; as a rule, active = well fitted curve in the direction sought with a large enough effect; inconclusive = small, poorly fitted or top-dose-only effect, or another doubt; inactive = no such curve, though single readings can be large; an effect the other way counts as inactive or inconclusive.
SMILES,MCF10A rereplic,SW480 rerep,KCNH2 3.1 block,KCNH2 WT inh,KB-V1 cytotox,KB-3-1 tox
COc1cc2c(cc1OC)C(c1ccc(-c3ccc(Cl)c(Cl)c3)o1)=NCC2,2.31µM*,18.4µM*,-37.7,4.5,?,16.4µM*!
Cn1nc([N+](=O)[O-])nc1Oc1ccccc1F,-3.5%,-3.9%,-7.3,6.5,i,i
O=C(CSc1ncn[nH]1)Nc1ccc(Cl)c(S(=O)(=O)N2CCOCC2)c1,0.6%,-3.7%,4.2,7.4,?,i
CCOC(=O)C1(Cc2cccc(OC)c2)CCN(Cc2cccc(O)c2)CC1,0.6%[9.22 µM],-73.4%,-23.9,5.0,?,i
CN(CC(=O)NCCc1ccc(S(N)(=O)=O)cc1)Cc1c(F)cccc1Cl,-4.8%,0.0%,-18.4,7.3,i,i
O=C(c1cc(COc2c(F)cccc2F)on1)N1CCCCCC1,14.4%,-1.5%,.,1.0,i,i
CC(=O)Nc1cccc(-c2ccnc3c2CC(C)(C(=O)Nc2ccc(F)c(Cl)c2)O3)c1 (stereo unspecified),.,.,.,.,20.6µM*,?
CC(C)Cc1nc2sc3c(=O)[nH]cnc3c2c2c1CCC2,6.1%,-6.1%,-2.0,4.1,16.4µM*,i
CCCC(=O)NCCc1nc2ccccc2n1Cc1c(F)cccc1Cl,.,.,.,.,i,i
CC(C)(C)C(=O)NC1CCN(CC(=O)Nc2ccc3c(c2)OCO3)CC1,37.2%,-6.2%,9.4,-3.0,?,?
CC(=O)Nc1ccc(NS(=O)(=O)c2ccccc2)cc1,-16.0%,-5.3%,-2.2,11.1,i,?
CC(=O)OCC(=O)[C@@]1(O)CCC2C3CCC4=CC(=O)CC[C@]4(C)C3=CC[C@@]21C (stereo partly specified),-2.7%,-4.4%,.,.,.,.
Fc1ccc(N2CCN(C3=Nc4cccc5cccc3c45)CC2)cc1,?,3.8%,-80.3*,+,i,i
Nc1nc2c(nc(N3CCOCC3)n2COCCO)c(=O)[nH]1,.,.,.,.,?,i
Cc1nn(-c2ccccc2)c(Cl)c1/C=N/NC(=O)c1[nH]ncc1Br,-5.1%,-3.7%,0.9,-9.1,i,i
CSc1nc2[nH]c(=O)n(O)c(=O)c2n1Cc1ccccc1,?,2.31µM*,-25.2,-0.6,i,?
COc1cc2c(C(=O)NCc3ccc4c(c3)OCO4)cn(CC(C)C)c(=O)c2cc1OC,14.6µM*,-2.0%,-25.3,4.4,i,i
CN(C)/C=C/C(=O)c1cccc(Cl)c1,5.8µM*,-0.3%,-1.2,-6.3,i,i
O=C(c1ccc2ncsc2c1)N1CCN(c2cccc(C(F)(F)F)c2)CC1,13µM*,?,46.8,1.5,?,?
NC(=S)NN=C(c1ccc(Br)cc1)C1CC1,-3.9%,15.6%,.,-2.1,i,i
Cc1ccccc1OCC(=O)N(Cc1ccco1)c1c(N)n(Cc2ccccc2)c(=O)[nH]c1=O,-0.4%,-0.8%,-1.7,4.8,i,i
O=C(N/N=C/c1ccc(Br)s1)c1ccncc1,?,10.3µM*,2.7,-7.1,i,i
CC(C)(C)n1nnnc1C(c1cccnc1)N(Cc1ccccc1)Cc1cccs1 (stereo unspecified),?,26.5%,-16.4,11.4,20.6µM*,?
COc1ccc(F)cc1CN1CCN(CC(=O)Nc2ccccc2C(=O)NC2CC2)CC1,0.7%,3.0%,-106.2*,-107.2*,i,i
C=CCn1c(SCC(=O)Nc2cccnc2Cl)nnc1-c1ccc(Cl)cc1,0.8%,-1.3%,-5.7,-3.7,5.17µM*,i
SMILES,MCF10A rereplic,SW480 rerep,KCNH2 3.1 block,KCNH2 WT inh,KB-V1 cytotox,KB-3-1 tox
COc1cc(C(=O)NCC2CCCO2)ccc1OCc1ccccc1Cl (stereo unspecified),-3.4%,-5.9%,11.2,-5.1,?,i
C=CCn1c(=S)[nH]c2scc(-c3ccc(C)o3)c2c1=O,16.4µM*,?,5.7,-28.1,i,i
CC(=O)c1cccc(NC(=O)C(C)OC(=O)c2ccc(S(C)(=O)=O)c([N+](=O)[O-])c2)c1 (stereo unspecified),.,.,.,.,i,?
CC(=O)c1ccc(N2CCN(CC(=O)Nc3ccccc3C(=O)NC3CC3)CC2)c(F)c1,18.4µM*,-6.7%,-0.1,20.9,i,i
COCCSc1ccccc1C(=O)N1CCCC1,-12.4%,-9.9%,10.5,-8.6,i,i
Clc1ccc(CN(Cc2ccccc2)C(c2cccs2)c2nnnn2C2CCCC2)cc1 (stereo unspecified),?,?,-23.3,-6.6,?,i
COc1cc(-c2ccc(NC(=O)c3ccc(C)cc3)c(OC)c2)ccc1NC(=O)c1ccc(C)cc1,1.64µM*,2.59µM*,5.4,2.3,i,i
C=CCn1c(-c2cccn(Cc3ccc(Cl)cc3)c2=O)n[nH]c1=S,-0.1%,-2.4%,-4.4,-0.3,?,i
N#CC(C(=O)NCCc1ccccc1)c1nc2ccccc2nc1N1CCCCC1 (stereo unspecified),20.6µM*,?,6.8,5.1,i,i
Cc1cc(N/N=C/c2ccc(O)cc2)nc(NS(=O)(=O)c2ccccc2)n1,7.0%,-1.4%,-11.2,-4.9,i,i
CC1CCc2nc(/C(C#N)=C/c3cccnc3)sc2C1 (stereo unspecified),20.6µM*,?,3.3,-11.7,?,i
Cc1cc(=O)[nH]c2c1c(C)nn2C1CCOC(C)(C)C1 (stereo unspecified),-6.0%,6.51µM*,0.2,-8.4,i,i
Cc1ccc(C(O)(c2ccccc2)c2ccccc2C(C)N(C)C)c(C)c1 (stereo unspecified),-1.5%,-2.5%,-9.4,3.9,18.4µM*,i
CCN(Cc1ccc2c(c1)OCCO2)S(=O)(=O)c1ccc(NC(C)=O)cc1,10.7%,20.8%,0.9,4.5,?,i
COc1ccccc1C(=O)NC(=S)NNC(=O)c1sc2ccccc2c1Cl,5.17µM*,19.5%,-12.1,-8.5,i,i
COc1ccc(-c2nc3cnccn3c2Nc2ccc(C)cc2)cc1,0.3%,4.7%,6.9,14.2,i,i
O=C(CN(Cc1ccccc1F)S(=O)(=O)c1ccc(Cl)cc1)NCCC1=CCCCC1,?,-0.7%,-2.4,7.2,6.51µM*,?
CCCCCCSc1cc(-c2nc3cnccn3c2NCc2ccccc2)ccc1OC,?,?,-18.3,11.1,?,?
